Lmaj promast: reduces viability of Leishmania major promastigotes; resazurin fluorescence viability; inhibition, % at 10 µM; 9% of 200,000 active; AID 1063; in the data active = inhibition above about 50%;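 also: promastigotes grown with compound for 44 hours at 28 °C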
WT yeast gro inh: growth inhibition of WT yeast, mitochondrial fusion screen; mitochondrial fusion phenotypic screen, WT strain; inhibition, % at 10 µM; 2.1% of 190,000 active; AID 1362; in the data active = inhibition above about 58%; tested in S. cerevisiae
KCC2 mod: modulates chloride dependent transport by human KCC2; Q9H2X9; KCC2 cells, thallium flux FluoZin-2 fluorescence; B-score of Tl+ flux slope (higher = more flux/activation; lower = inhibition) at 10 µM; 2.2% of 190,000 active; AID 1456;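 active = thallium flux slope and its plate-corrected score both differing from the plate sample mean at a set confidence after two filtering rounds, in either direction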;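 also: slope of fluorescence scaled to starting intensity during 10 to 20 s after thallium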
ROMK primary: modulates human ROMK potassium channel activity | P48048 | Tet-inducible ROMK, thallium flux fluorescence; actives lie on both sides | B-score at 10 µM | 2% of 130,000 active | AID 1918;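 active = signal ratio slope over the read window, or its plate-corrected B-score, at least 3 SD from the plate mean, either direction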;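 also: B-score of the F/F0 ratio slope over 7 to 12 s after thallium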
Target sequence (P48048 whole entry, looked up): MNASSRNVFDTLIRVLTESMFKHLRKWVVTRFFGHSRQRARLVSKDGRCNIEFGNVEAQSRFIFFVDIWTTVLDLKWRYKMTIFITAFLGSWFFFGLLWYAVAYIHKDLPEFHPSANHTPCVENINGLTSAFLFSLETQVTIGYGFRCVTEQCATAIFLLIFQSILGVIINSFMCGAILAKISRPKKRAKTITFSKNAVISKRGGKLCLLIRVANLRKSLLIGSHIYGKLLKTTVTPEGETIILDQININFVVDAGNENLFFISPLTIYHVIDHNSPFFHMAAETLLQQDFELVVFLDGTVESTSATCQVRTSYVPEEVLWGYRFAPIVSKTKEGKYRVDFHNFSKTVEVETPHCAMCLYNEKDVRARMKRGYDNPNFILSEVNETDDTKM
INS promoter inh: TRM-6 insulin promoter activity inhibition; TRM-6 cells (human fetal islet line), insulin promoter-eGFP reporter, imaging; reporter expression induced with tamoxifen; inhibition, % at 2 µM; 0.9% of 130,000 active; AID 1273;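 active = inhibition above the mean plus 3 SD, with well images judged a real hit on visual review, cut at about 60% in these data, passing the limit was not always enough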
Insulin prom up: MIN6 insulin promoter up-regulation. MIN6 insulin promoter-GFP reporter, high-content imaging; active compounds read high. z-score at 5 µM. 0.3% of 190,000 active. AID 1625;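 active = z-score above 3 at 5 µM with at least 500 cells counted in the well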
* hit, by the source's call; i = inactive; ? = inconclusive; / = no result given. Sampled rows, rich in hits. Any-hit rate of the full collection: about 12%.

SMILES	Lmaj promast	WT yeast gro inh	KCC2 mod	ROMK primary	INS promoter inh	Insulin prom up
CCOC(=O)C1CCN(/C=C2/C(=O)NC(=O)N(c3cccc(C)c3C)C2=O)CC1	54*	-16	0.2	0.39	/	0.16
CC1=NN(c2ccccc2)C(=O)/C1=C/c1c(O)[nH]c(=S)[nH]c1=O	-8	76*	/	/	12	1
COc1cc(CN=C(C)c2c(O)n(C)c(=O)n(C)c2=O)cc(OC)c1	/	/	-1.2	/	/	0.12
CCc1ccccc1N1C(=O)CC(=O)NC1=O	-5	16	1.1	/	23	-0.62
CCOC(=O)C1CCN(/C=C2/C(=O)NC(=S)N(c3cccc(OC)c3)C2=O)CC1	44	-18	1.2	-0.14	/	1.1
CC(NCc1ccc(Cl)cc1)C(O)c1ccccc1 (configuration not stated)	87*	43	/	/	29	/
COC(=O)c1ccccc1N=Cc1c(O)[nH]c(=S)[nH]c1=O	1	3	0.26	/	62	-0.41
COc1cc2ccccc2cc1C(=O)Nc1ccc(Cc2ccncc2)cc1	99*	50	-0.66	/	11	0.29
COc1cccc(C(=O)C2CCCN(Cc3cccc4c3OCO4)C2)c1 (configuration not stated)	10	15	-0.49	0.06	-19	-0.18
COc1ccc(Cl)cc1C(=O)C1CCCN(CCO)C1 (configuration not stated)	4	19	-0.24	0.034	/	0.73
O=C(c1cccc(Cl)c1)C1CCCN(Cc2cccc3cnccc23)C1 (configuration not stated)	95*	8	-1	/	/	0.4
Cc1nc2cc(C(=O)N3CCC4(CC3)OCCO4)ccc2n1-c1ccc(Br)cc1	4	-2	/	-2.4*	33	-0.37
NCC1(c2ccc3c(c2)OCCO3)CCCC1	3	-41	-0.58	-0.34	29	0.51
C=CCN1C(=O)/C(=C/c2cc(C)n(-c3ccccn3)c2C)C(=O)NC1=S	96*	-8	-0.36	0.24	-11	0.27
CC1=NN(c2ccccc2)C(=O)/C1=C/c1c(O)[nH]c(=O)[nH]c1=O	0	3	-0.13	0.65	/	0.17
CC(C(=O)Nc1ccc(Br)cc1C(=O)c1ccccc1)N1CCCCC1 (configuration not stated)	100*	/	-1.2	/	-13	/
Cn1c(NN=O)nc2ccccc21	97*	-15	/	0.94	56	0.53
CCOC(C(=O)OCCCN(CC)CC)(c1ccccc1)c1ccccc1	100*	-9	0.45	/	-18	-0.04
O=C1NC(=O)C(CCc2ccncc2)(C2CCCCC2)C(=O)N1	-2	-12	-1.9	/	42	0.3
C=CCNC(=O)c1c(N)n(Cc2ccco2)c2nc3ccccc3nc12	100*	-2	0.49	/	-38	-0.44
COC(=O)c1ccc(CN2CCN(Cc3ccccc3)CC2)cc1	93*	22	-0.17	-2.6	/	0.31
O=c1c2ccccc2nc(-c2ccco2)n1-c1ccc(Br)cc1	/	/	-0.87	/	/	0.09
COc1ccc(CC2(CCc3ccncc3)C(=O)NC(=O)NC2=O)c(OC)c1	1	8	1	0.39	/	0.49
CC1=CC(=C2C(=O)NC(=S)NC2=O)C=C(C(F)(F)F)N1Cc1ccccc1	8	-11	0.86	0.32	-407	-0.16
Cc1cc(N2C(=O)CC(N3CCC(n4c(=O)[nH]c5ccccc54)CC3)C2=O)no1 (configuration not stated)	-3	-18	-0.16	/	-31	0.31
SMILES	Lmaj promast	WT yeast gro inh	KCC2 mod	ROMK primary	INS promoter inh	Insulin prom up
CC1CCN(C(=O)c2ccc(N3CC4CC(C3)c3cccc(=O)n3C4)c([N+](=O)[O-])c2)CC1 (configuration not stated)	71*	-23	-0.25	0.082	8	0.36
CCOc1ccc([N+](=O)[O-])cc1CNCCc1ccccc1	96*	-10	0.079	/	/	-1.9
Cc1cc(Cl)ccc1C(=O)C1CCCN(C2CCSCC2)C1 (configuration not stated)	85*	14	-1.2	-1.6	/	-0.7
NC(=O)Nc1ccc(C(=O)OCC(=O)Nc2ccc(Cl)cc2C(=O)c2ccccc2)cc1	-3	5	0.19	0.12	33	-0.2
CN1CCN(CCC(C#N)(c2ccccc2)c2ccccc2)CC1	79*	5	/	-0.58	/	-1.7
CCN1C(=O)C(=Cc2cc(C)n(C3CC3)c2C)C(=O)N(CC)C1=S	-2	13	1.5	0.023	-14	0.93
CCOc1ccc(Cl)cc1CNCCc1ccccc1F	/	/	-1.3	/	/	-1.4
O=C(c1cc(F)ccc1F)C1CCCN(Cc2ccc3nonc3c2)C1 (configuration not stated)	86*	21	-0.44	-1.6	/	0.22
COc1cc(C2SCC(=O)Nc3c2c(C)nn3-c2ccccc2)cc(OC)c1OC (configuration not stated)	91*	-3	-2.5	1.1	/	-0.57
Cc1nc2ccccc2c(=O)n1-c1ccc(F)cc1	-4	8	-0.03	-0.11	30	-0.13
Nc1c2c(nc3sc4c(c13)CCCCC4)CCCC2	93*	78	-2	-2.3	/	-0.64
Cc1ccnc(-n2c(C)nc3ccccc3c2=O)c1	-5	3	0.66	/	9	0.87
COc1cc(C=C2C(=O)NC(=O)NC2=O)ccc1O	/	/	-0.29	/	/	0.08
CCN(CCNc1ccc([N+](=O)[O-])c2cccnc12)S(=O)(=O)c1ccc(Cl)cc1	89*	25	-0.019	-0.31	-6	-0.68
c1ccc2c(CN3CCCCCC3)c[nH]c2c1	57*	-17	0.86	1	-8	-2.7
O=C1CN=C(c2ccccc2)c2cc(Br)ccc2N1Cc1cc(=O)n2ccccc2n1	82*	-3	/	0.25	29	-0.99
CCOC(=O)C1CCN(/C=C2\C(=O)NC(=S)N(CC)C2=O)CC1	76*	-7	0.68	-0.23	-30	2
CCCCn1c(O)c(C(CC)=NCCCN(C)C)c(=O)[nH]c1=O	2	6	0.028	-0.12	/	0.07
Cn1nnc(CC[N+](C)(C)C)n1	/	/	-0.044	/	/	-0.95
COc1ccc(CCNCc2ccncc2)cc1OC	51*	19	-1.6	1.3	19	/
Oc1ccc(/C=N/NP(=S)(c2ccccc2)c2ccccc2)cc1	90*	5	0.65	0.72	-54	0.74
CCCS(=O)(=O)N1CCCC(C(=O)N2CCC3(CC2)OCCO3)C1 (configuration not stated)	-4	-15	-0.32	/	/	1.4
O=c1c2ccc(Cl)cc2[nH]c(=S)n1-c1cccnc1	0	1	3.9	0.035	/	/
CC/C(=C\C=C\[C@@H]1C=C[C@@H]2CCC[C@H]2[C@@H]1C(=O)c1ccc[nH]1)[C@@H]1O[C@@H]([C@@H](C)C(=O)O)CC[C@@H]1C	-3	81*	3.4*	/	-20	?
C[n+]1c(-c2ccccc2)cc(-c2ccc(Cl)cc2)cc1-c1ccccc1	99*	7	0.028	-1.4	/	-1.1
Fc1ccc(CN2CCN(c3ccc(Cl)cc3)CC2)cc1	-1	17	0.99	0.0067	-14	-0.09
CN1c2ccc([N+](=O)[O-])cc2CC2(C(=O)NC(=O)N(c3ccccc3)C2=O)C1c1ccccc1 (configuration not stated)	58*	-7	-1.9	/	/	-0.29
